{
  "source": "PubChem BioAssay AID2284063",
  "about": "(EPA ToxCast)",
  "note": "Inconclusive results are not listed. Activity calls are given as the source filed them. The calls were made as follows: active = hit-call score of the fitted dose curve at least 0.9, where 1 is the maximum; inactive = score below 0.9.",
  "data": [
    {"biological_target": "human BTK TK Kinase, BTK (gene 695) (UniProt Q06187)", "sequence (Q06187 whole entry, looked up)": "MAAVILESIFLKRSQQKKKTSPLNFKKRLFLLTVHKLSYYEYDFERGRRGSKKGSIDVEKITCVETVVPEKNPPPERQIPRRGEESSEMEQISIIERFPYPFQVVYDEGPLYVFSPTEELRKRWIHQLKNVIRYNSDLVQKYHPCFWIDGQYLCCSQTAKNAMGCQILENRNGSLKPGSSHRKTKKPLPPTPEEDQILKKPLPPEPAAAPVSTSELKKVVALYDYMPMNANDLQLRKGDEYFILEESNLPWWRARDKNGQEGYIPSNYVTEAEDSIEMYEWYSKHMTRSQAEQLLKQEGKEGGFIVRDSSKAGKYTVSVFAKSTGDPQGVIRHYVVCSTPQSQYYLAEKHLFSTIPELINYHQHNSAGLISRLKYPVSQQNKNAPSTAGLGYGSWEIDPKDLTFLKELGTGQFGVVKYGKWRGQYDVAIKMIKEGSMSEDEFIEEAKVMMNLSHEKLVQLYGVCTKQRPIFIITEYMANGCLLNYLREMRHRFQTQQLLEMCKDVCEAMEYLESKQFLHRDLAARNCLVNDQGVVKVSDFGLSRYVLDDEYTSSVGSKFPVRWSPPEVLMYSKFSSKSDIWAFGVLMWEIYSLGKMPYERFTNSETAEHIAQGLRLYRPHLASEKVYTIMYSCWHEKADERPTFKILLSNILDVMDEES", "test": "ERF_TW_ENZ_hBTK: Eurofins (ERF) Enzymatic Radiometric [10 uM ATP] LeadHunter Assay for human BTK TK Kinase", "procedure": "ERF_TW_ENZ_hBTK is a biochemical, single-readout assay that uses extracted gene-proteins in a cell-free assay. Measurements were taken 0.5 hour after chemical dosing in a 96-well plate. See BTK Human TK Kinase Enzymatic Radiometric Assay [10 uM ATP], Panlabs.ERF_TW_ENZ_hBTK is an assay component calculated from the ERF_TW_ENZ_hBTK assay. It is designed to measure enzyme activity using a type of enzyme reporter as detected by scintillation counting with radiometry technology.Data from the assay component ERF_TW_ENZ_hBTK was analyzed at the assay endpoint, ERF_TW_ENZ_hBTK, in the positive analysis fitting direction relative to DMSO as the negative control and baseline of activity. Using a type of enzyme reporter, loss-of-signal activity can be used to understand changes in enzymatic activity as they relate to gene BTK. To generalize the intended target to other relatable targets, this assay endpoint is annotated to the kinase intended target family, where the subfamily is tyrosine kinase (tk).\nHuman recombinant protein kinase BTK expressed in insect Sf21 cells is used. Test compound and/or vehicle is preincubated with 200 ng/ml enzymedouble dagger in modified HEPES buffer pH 7.4 for 15 minutes at 37C. […] An aliquot is removed and counted to determine the amount of [32P]Poly(Glu:Tyr) formed. […]", "values": [
      {"smiles": "O=C(/C=C/c1ccc(O)cc1)CC(=O)/C=C/c1ccc(O)cc1", "AC50": "6.13 µM (active)"}
    ]}
  ]
}
